AHR act = AHR activators, primary screen, cell-based, luminescence, luciferase reporter, human | 320,000 tested, 2.5% active | AID 2796, 2010 | activation, % at 5 µM | AHR-responsive luciferase reporter cells; in the data active = activation above about 47%;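 also: 0% = vehicle wells and 100% = reference agonist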
Target sequence (P35869 whole entry, looked up): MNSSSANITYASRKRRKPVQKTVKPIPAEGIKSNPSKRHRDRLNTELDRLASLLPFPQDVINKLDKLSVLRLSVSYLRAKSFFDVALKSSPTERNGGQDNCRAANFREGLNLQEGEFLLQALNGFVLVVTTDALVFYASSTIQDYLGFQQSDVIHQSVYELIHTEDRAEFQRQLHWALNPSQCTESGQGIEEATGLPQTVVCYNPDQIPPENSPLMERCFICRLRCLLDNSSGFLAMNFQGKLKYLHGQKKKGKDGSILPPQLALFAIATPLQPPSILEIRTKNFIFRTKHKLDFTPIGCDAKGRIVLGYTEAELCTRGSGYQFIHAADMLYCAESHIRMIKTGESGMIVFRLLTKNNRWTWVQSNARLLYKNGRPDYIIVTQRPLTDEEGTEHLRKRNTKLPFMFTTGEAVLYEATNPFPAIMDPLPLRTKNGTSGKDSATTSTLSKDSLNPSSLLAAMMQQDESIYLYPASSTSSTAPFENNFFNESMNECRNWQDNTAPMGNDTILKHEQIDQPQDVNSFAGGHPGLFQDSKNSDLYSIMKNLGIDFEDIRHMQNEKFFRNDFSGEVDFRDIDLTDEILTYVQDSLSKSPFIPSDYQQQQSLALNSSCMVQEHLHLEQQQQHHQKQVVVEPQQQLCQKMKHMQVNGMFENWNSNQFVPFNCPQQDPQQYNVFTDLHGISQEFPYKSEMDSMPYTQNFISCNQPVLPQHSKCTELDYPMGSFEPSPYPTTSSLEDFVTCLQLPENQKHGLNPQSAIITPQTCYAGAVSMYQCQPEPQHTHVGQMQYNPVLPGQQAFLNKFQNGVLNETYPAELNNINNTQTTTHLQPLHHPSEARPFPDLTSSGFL
HIF act = HIF pathway transcriptional activators, primary screen, cell-based, U2OS HRE-luciferase, luminescence | U2OS HRE-luciferase reporter; normalized: DMSO 0%, desferrioxamine 100% | activation, % at 7.5 µM (by protocol) | 300,000 tested, 0.32% active | AID 1910, 2009;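 active = mean activation of at least 10% of the iron chelator positive control signal, with at least half of replicates also reaching 10%; inconclusive = mean and replicate majority disagree about reaching 10%; inactive = mean and most replicates under 10%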
PolyA inh = polyadenylation inhibitors in yeast reporter cells, primary screen, luminescence, S. cerevisiae | 300,000 tested, 0.02% active | S. cerevisiae SKY197-pL101 polyadenylation reporter, beta-gal luminescence; efflux-impaired pdr1/pdr3 knockout yeast; score 100 = 6 SD above DMSO | AID 1875, 2009 | activity score, % at 12 µM;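 active = lowest replicate activity score at least 50, where 100 means six control SD above control mean; inconclusive = lowest score under 50 but half or more replicates reach 50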;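 also: yeast exposed to compound for 9 h at 30 °C; higher score means more reporter readthrough which indicates perturbed polyadenylation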
p-CIP stab down = p/CIP-EGFP fusion destabilizers, primary screen, fluorescence, F442A cells | Q05BA5 | 16 h | decrease of EGFP signal, % at 10 µM | 290,000 tested, 0.01% active | AID 1984, 2009;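 active = EGFP signal decrease of at least 30% at 10 µM or well 3 SD below plate mean, unless failing retest; inactive = the rest, including hits failing retest or dose response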
Platelet DG rel = inhibitors of platelet dense granule secretion, primary screen, cell-based, MLPCN, human platelets. 300,000 tested, 0.22% active. inhibition, %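 (compounds screened at 7.5 µM in platelet-rich plasma)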. human platelet-rich plasma, SFLLRN dense granule ATP release, luminescence. AID 1663, 2009;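 active = mean replicate score, as percent of positive control, at or above 50; inconclusive = mean below 50 but at least one replicate at or above 50; inactive = mean and every replicate below 50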
The depositor's hits bear a star; ? = inconclusive; / = no result shown. Sampled rows, rich in hits. Any-hit rate of the full collection: about 2.8%.

SMILES | AHR act | HIF act | PolyA inh | p-CIP stab down | Platelet DG rel
O=C(Nc1ccc(F)cc1F)Nc1csc2ccccc12 | 51* | 1 | -3 | -4 | -7
O=C(Nc1ccc2c(c1)OCO2)N1CCCC1 | 70* | 1 | 8 | -1 | 0
CCOc1cc(C(=O)NC2=NCCS2)cc(OCC)c1OCC | 55* | 1 | -20 | 4 | -1
O=S1(=O)CCN(Cc2csc(-c3cccs3)n2)CC1 | 0 | 1 | -16 | 1 | 52*
Cc1nc(N/N=C/c2ccc(Br)cc2)cc(N2CCOCC2)n1 | 31 | 0 | 26 | -2 | -2
Cc1nc(N2CCN(c3ccccc3)CC2)[nH]c(=O)c1C | -3 | 0 | -9 | -15 | -5
Cc1nc2c(c(C)c1C#N)C(=O)c1ccccc1-2 | 72* | 0 | -20 | 6 | 6
O=C(Cn1cnc2cc([N+](=O)[O-])ccc2c1=O)Nc1ccc(N2CCOCC2)cc1 | 3 | 0 | 1 | -1 | 4
COc1cc(OC)cc(C(=O)Nc2cccc3cccnc23)c1 | 50* | -16 | -28 | 7 | -3
Oc1[nH]c(N=C2N=c3ccccc3=N2)c2ccccc12 | 58* | 7 | -21 | 11 | 18
CCOC(=O)c1c(C)[nH]c(C(=O)Cn2nnc(-c3ccccc3Cl)n2)c1C | 9 | -42 | 8 | -2 | -3
CCOc1cc(/C=N/NC(N)=S)cc(Br)c1OCc1ccccc1C | 21 | -1 | -3 | -14 | 1
O=C(CNC(=O)c1ccco1)N=Nc1c(O)n(CCc2ccccc2)c2ccccc12 | 59* | 0 | 3 | -18 | 3
O=C(Nc1ccc2c(c1)OCO2)c1ccc([N+](=O)[O-])cc1[N+](=O)[O-] | 72* | 0 | 12 | -28 | -7
COc1cc(OC)cc(C(=O)NC(=S)Nc2cccnc2)c1 | 26 | 1 | -7 | 7 | 4
COC(=O)c1ccccc1NC(=S)N(Cc1ccc2c(c1)OCO2)Cc1cc2cc(OC)ccc2[nH]c1=O | 21 | 0 | 0 | -10 | -2
CCCc1nn(C)c(C(=O)Nc2cccc(C)c2)c1Cl | 25 | 2 | -11 | 0 | -2
CC(CC(=O)Nc1nnc(C(C)(C)C)s1)c1ccccc1 (centres undefined) | 8 | -1 | -12 | -7 | 1
COc1cccc(NC(=O)c2cc([N+](=O)[O-])ccc2NC(=O)CNCC2CCCO2)c1 (centres undefined) | 48* | 0 | -1 | -6 | 16
C/C(=N\OCc1nc2ccccc2c(=O)n1/N=C/c1cc(C)cc([N+](=O)[O-])c1O)c1ccccc1 | 27 | 9.6* | 10 | 3 | 8
Cc1cccc(C2c3[nH]c4ccccc4c3CCN2C(=O)c2cc(CC(C)C)[nH]c(=O)n2)n1 (centres undefined) | 13 | 0 | -6 | 2 | -4
Cn1nc(-c2ccc(Cl)cc2)c2cc(C(=O)N3CCN(C(=O)c4ccco4)CC3)sc21 | 34 | / | -14 | -1 | 6
Cc1cc2cccc(C)c2nc1SCC(=O)NNC(=O)c1ccco1 | 52* | 0 | -10 | -7 | -2
CS/C(N)=N/S(=O)(=O)c1ccc(NC(C)=O)cc1 | -1 | -1 | 2 | 3 | -7
CCn1c(O)c(N=NC(=O)CNc2ccc(C)cc2)c2ccccc21 | 67* | 0 | -10 | -5 | 2
SMILES | AHR act | HIF act | PolyA inh | p-CIP stab down | Platelet DG rel
O=C(OCC(=O)N1CCN(c2ccc(F)cc2)CC1)c1cnc2ccccc2n1 | 10 | / | / | / | /
CCN(CC)CCNC(=O)C(=O)Nc1ccc2c(c1)N(S(=O)(=O)c1cccs1)CCC2 | -1 | -1 | 10 | / | -4
Cc1ccc(Nc2n[nH]c(C)c2[N+](=O)[O-])cc1 | 37 | 3 | -18 | 1 | -13
O=C1CCC(/C=C/c2ccccc2)=NN1Cc1ccc(F)cc1 | 0 | 0 | -17 | 1 | -2
COc1ccc(/C(=N/Nc2ncnc3ccccc23)C(=O)O)cc1 | 73* | 1 | -9 | -6 | 13
COc1ccc(-c2cc3ccccc3[nH]2)cc1 | 21 | 3 | -11 | -6 | -13
CN1C2=NCCN2C(=O)c2ccccc21 | 52* | / | 14 | 2 | 10
COc1ccc2c(c1)C1=NN(/C(C)=C\C(C)=O)C(c3ccccc3)C1CC2 (centres undefined) | 84* | -1 | -18 | -4 | -1
Cc1ccc2nc(-c3ccc(O)cc3)oc2c1 | 0 | 1 | -11 | -8 | 19
COc1cc(CN2CCN(CC3CC3)CC2CCO)cc(OC)c1 (centres undefined) | 4 | 1 | -7 | -4 | -1
CCS(=O)(=O)N1CCC(C(=O)c2ccc(Cl)cc2)CC1 | 0 | / | 22 | 17 | -6
O=C(Nc1ccc2c(c1)oc1ccccc12)C1CC1 | 74* | 4 | -16 | -16 | 1
COc1ccc(-c2nnc(Nc3nc4c(OC)cccc4s3)o2)cc1 | 75* | 0 | 2 | 4 | 3
O=C(CSc1nnc2ccccn12)Nc1ccccc1C(=O)O | 4 | 0 | -4 | 10 | -6
Cc1ccnc(N2C(=O)c3cccc4c([N+](=O)[O-])ccc(c34)C2=O)c1 | -5 | 2 | -52 | -14 | -2
O=C1C=C(c2cccc(OCc3ccccc3)c2)C[C@@H](c2ccc3c(c2)OCO3)C1 | 31 | / | / | / | /
Oc1ccccc1/C=N/Nc1ncc(Br)cn1 | 4 | 34* | -36 | -26 | -8
COc1ccc(/C=C(\C#N)c2nc3ccccc3[nH]2)cc1O | / | 13* | 23 | -10 | 4
COC1=C(Nc2ccc(O)cc2)C(=O)c2ccccc2C1=O | 40 | 0 | ? | -16 | 4
COc1cc(C#Cc2c(C=O)n(C)c3ccccc23)cc(OC)c1 | 33 | / | / | / | /
CCn1nc(C(=O)OCC(=O)NC(C)C)c2ccccc2c1=O | 2 | 38* | 11 | 7 | -1
CCN1CCN(C(=O)c2cc3cc(F)ccc3[nH]2)CC1 | 65* | 0 | -6 | -5 | -3
O=C(N/N=C/c1cc(O)ccc1Br)c1cccnc1 | 13 | 14* | 6 | -4 | 2
COc1cccc(N(C(=O)c2ccco2)c2nc(-c3sc(NC(=O)c4ccco4)nc3C)cs2)c1 | 65* | -3 | 33 | -6 | -1
Cc1nn(Cc2nnc(SCC(=O)Nc3ccc(Cl)cc3)n2C)c(C)c1[N+](=O)[O-] | -3 | 0 | 6 | -16 | 3
CCCCn1c(O)c(N=NC(=O)c2ccco2)c2ccccc21 | 76* | 1 | -7 | -27 | 4
CN(Cc1ccccc1)C1CCN(Cc2ccccc2[N+](=O)[O-])CC1 | 14 | -1 | 12 | -12 | 10
Cc1ccc2[nH]c(-c3cccc(N)c3)cc2c1 | 16 | 0 | 1 | 14 | 6
COC(=O)c1ccc(N/C=C/C(=O)c2ccccc2)cc1 | -1 | 3 | -22 | -7 | 36
Cc1sc2ncnc(N3CCC(C(=O)Nc4nnc(SCc5ccccc5F)s4)CC3)c2c1C | -2 | 0 | 14 | / | -8

Screens as filed in PubChem.
